Screening results from PubChem.
TDP1 cell noCPT: qHTS for Inhibitors of human tyrosyl-DNA phosphodiesterase 1 (TDP1): qHTS in cells in absence of CPT; DT40 Tdp1-/- hTDP1 cells, no CPT, ATP luminescence, 48 h; Potency, µM (series often up to 46.2 µM), usual class: inhibitors; 15% of 420,000 active; also: nearly all actives have a fitted effect of over 55% in size
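Compound effects on proliferation are scored in DT40 Tdp1-/-;hTDP1 cells in the absence of CPT. ATP levels (CellTiter-Glo luminescence) are recorded after a ≥48 hr, 37 °C incubation.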
TDP1 cell CPT: growth inhibition of DT40 Tdp1-/-;hTDP1 cells with camptothecin (screen for TDP1 inhibitors); chicken DT40 Tdp1-/-;hTDP1 cells + 20 nM CPT, ATP luminescence, 48 h; Potency, µM (series often up to 46.2 µM), hits mostly inhibitors; 12% of 420,000 active; also: nearly all actives have a fitted effect of over 55% in size
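Chicken DT40 Tdp1-/- cells complemented with human TDP1, 400 cells/well, exposed to compounds plus 20 nM camptothecin for at least 48 h at 37 C; viability read as ATP content by CellTiter-Glo luminescence.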
TDP1 inh: inhibitors of human tyrosyl-DNA phosphodiesterase TDP1; Q9NUW8; recombinant TDP1, AlphaScreen DNA substrate cleavage; Potency, µM (highest dose often 130 µM), actives largely listed as inhibitors; 0.28% of 350,000 active; AID 485290; also: nearly all actives have a fitted effect of over 40% in size
Target sequence (Q9NUW8 whole entry, looked up): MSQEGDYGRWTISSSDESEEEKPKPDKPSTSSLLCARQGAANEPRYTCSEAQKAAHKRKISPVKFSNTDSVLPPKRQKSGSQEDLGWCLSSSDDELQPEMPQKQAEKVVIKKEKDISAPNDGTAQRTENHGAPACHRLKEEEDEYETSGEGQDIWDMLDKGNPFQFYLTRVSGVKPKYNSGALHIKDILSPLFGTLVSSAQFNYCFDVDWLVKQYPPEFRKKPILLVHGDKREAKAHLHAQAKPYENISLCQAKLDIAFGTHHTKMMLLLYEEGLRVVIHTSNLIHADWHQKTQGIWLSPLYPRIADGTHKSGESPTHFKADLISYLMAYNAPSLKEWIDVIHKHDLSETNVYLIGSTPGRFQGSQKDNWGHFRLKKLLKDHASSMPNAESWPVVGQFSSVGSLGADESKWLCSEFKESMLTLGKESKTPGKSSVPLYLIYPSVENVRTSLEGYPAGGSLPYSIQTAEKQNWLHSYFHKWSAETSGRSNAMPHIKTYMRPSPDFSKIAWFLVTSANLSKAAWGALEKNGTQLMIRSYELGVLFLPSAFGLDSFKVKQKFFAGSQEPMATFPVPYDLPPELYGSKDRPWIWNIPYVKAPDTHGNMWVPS
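Recombinant E. coli-expressed Tdp1 (1 nM) preincubated with compound 15 min at RT, then 5'-biotin/3'-phosphotyrosine-FITC DNA substrate (15 nM) added for 5 min. AlphaScreen beads (10 ug/ml) added, 10 min RT; tyrosine-FITC cleavage read as signal loss.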
ClpP mod: qHTS Assay for Activators of ClpP | ATP-dependent Clp protease proteolytic subunit (Bacillus subtilis (strain 168)), P80244 | purified B. subtilis ClpP, FRET peptide cleavage, 20 min | Potency, µM (doses to about 57.5 µM) | 1.9% of 340,000 active; active = well fitted falling curve with a large enough effect; inconclusive = small, poorly fitted or top-dose-only effect; inactive = no such curve, though single readings can be large or run the other way; also: the source files actives as falling curves though it sought activators and does not explain the sign; nearly all actives have a fitted effect of over 65% in size
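FRET quenching reversal measured ClpP activation: 10 microg/mL B. subtilis ClpP at pH 8 with the FRET-FV decapeptide, read at 430 nm after 320 nm excitation. The 20-min minus 0-min signal was scaled between DMSO/no-enzyme wells and ADEP (5.8 microM final).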
Each line names hits and unclear results; the compound was inactive in the other large screens. Hits are enriched below; roughly 17% of the tested compounds scored in any of these assays. Unless noted, calls follow the shape of the dose curve; as a rule, active = well fitted curve in the direction sought with a large enough effect; inconclusive = small, poorly fitted or top-dose-only effect, or another doubt; inactive = no such curve, though single readings can be large; an effect the other way counts as inactive or inconclusive.

CC(=O)c1ccsc1-c1c(C)cc2oc(=O)cc(-c3ccccc3)c2c1C	TDP1 cell noCPT inconclusive, TDP1 cell CPT inconclusive
O=C(O)/C=C/c1ccc2noc(-c3ccccc3)c2c1	TDP1 cell noCPT inconclusive, TDP1 cell CPT 14.6µM
c1ccc(N2CCN(c3nc4ccccc4n4cnnc34)CC2)cc1	TDP1 cell noCPT inconclusive, TDP1 cell CPT inconclusive
CC(C)(C)OC(=O)NCc1ccc(CNC(=O)c2ncn(Cc3ccccc3)c2C(=O)NCc2ccc(CNC(=O)OC(C)(C)C)cc2)cc1	none
O=C(COC(=O)CN1C(=O)C2CCCCC2C1=O)Nc1cc(S(=O)(=O)N2CCOCC2)ccc1Cl (centres undefined)	none
COc1ccc(NC(=S)N2CCN(C/C=C/c3ccccc3)CC2)cc1OC	TDP1 cell noCPT inconclusive, TDP1 cell CPT inconclusive
CCOC(=O)N1CCC(Nc2c(N3CCN(c4cc(Cl)ccc4C)CC3)c(=O)c2=O)CC1	TDP1 cell noCPT inconclusive, TDP1 cell CPT inconclusive
O=C(NCC1CC1)c1cc(-c2ccccc2)nn1CC1CC(c2cccc([N+](=O)[O-])c2)=NO1 (centres undefined)	TDP1 cell noCPT inconclusive, TDP1 cell CPT inconclusive (no result: TDP1 inh)
Cc1cc(C(=O)CSc2nnc(Nc3ccccc3)s2)c(C)n1CC1CCCO1 (centres undefined)	TDP1 cell noCPT inconclusive, TDP1 cell CPT 11.6µM
Cc1nn(-c2ccccc2)nc1CNC(=O)C1CCC1	none
COc1ccc(-c2nc3c(c(SCC(=O)Nc4cccc(O)c4)n2)Cc2c(CO)cnc(C)c2O3)cc1	TDP1 cell noCPT 18µM, TDP1 cell CPT inconclusive
Cc1ccc(NS(=O)(=O)c2cc3c4c(c2)CC(=O)N4CCC3)cc1C	TDP1 cell CPT 13µM
CC1CCc2sc(C(=O)OCC(=O)NCc3ccccc3)cc2C1 (centres undefined)	TDP1 cell noCPT 18.4µM, TDP1 cell CPT 20.6µM
Cc1ccc2oc(=O)c(S(=O)(=O)c3ccc(F)cc3)cc2c1	none
CCOC(=O)c1cc(C#N)c(N2CCOCC2)nc1-c1ccccc1	TDP1 cell noCPT inconclusive (no result: ClpP mod)
C/C(=N\NC(=O)c1ccc([N+](=O)[O-])c(C)c1)c1ccccc1Cl	TDP1 cell noCPT 21µM, TDP1 cell CPT inconclusive
O=C(NC(c1ccc(-c2ccccc2)cc1)c1cnccn1)C1CCN(Cc2ccc(Cl)c(Cl)c2)CC1 (centres undefined)	TDP1 cell noCPT inconclusive, TDP1 cell CPT inconclusive (no result: TDP1 inh)
COC(=O)[C@@H]1CCCN1Cc1ccc2c(c1)CN(Cc1cccc(Cl)c1)CCO2	none (no result: TDP1 inh, ClpP mod)
COc1ccc(-n2c(SCC(C)=O)nc3sc(C)c(C)c3c2=O)cc1	none (no result: TDP1 inh)
OC(CNC1CCCC1)COc1ccc(-c2ccccc2)cc1 (centres undefined)	TDP1 cell noCPT inconclusive, TDP1 cell CPT inconclusive
Cc1ccc(C(=O)C(c2ccccc2)N2Cc3ccccc3C2=N)cc1 (centres undefined)	TDP1 cell noCPT 8.2µM, TDP1 cell CPT 10.3µM, ClpP mod 3.16µM
CCc1ccc(CNC(=O)c2ccc(CSc3nc4ccncc4n3Cc3ccccc3)cc2)cc1	TDP1 cell noCPT 23µM, TDP1 cell CPT 16µM, ClpP mod 32µM
CCN(c1ccccc1)S(=O)(=O)c1ccc(Cl)c(C(=O)NCC2CCCO2)c1 (centres undefined)	TDP1 cell noCPT inconclusive (no result: ClpP mod)
CNC[C@H](CC1CCCCC1)NC[C@H](CO)NCC1(c2ccccc2)CC1	TDP1 cell noCPT 20.6µM, TDP1 cell CPT inconclusive (no result: TDP1 inh)
COc1cc2[nH]c3c(Cl)ncnc3c2cc1OC	TDP1 cell noCPT 21µM, TDP1 cell CPT inconclusive, ClpP mod inconclusive
O=c1c(-c2cc(-c3ccccc3)nc3c2COc2ccc(Cl)cc2-3)coc2ccc(F)cc12	none
Cc1ccc(Cc2nnc(SCC(=O)Nc3c(C)cccc3C)[nH]c2=O)cc1	TDP1 cell noCPT 6.5µM, TDP1 cell CPT inconclusive
CCc1ccn2cc(-c3cc(-c4ccccc4)no3)nc2c1	TDP1 cell noCPT 18µM, TDP1 cell CPT inconclusive
NS(=O)(=O)c1ccc(NC(=O)/C=C/c2cccc(Cl)c2)cc1	TDP1 cell noCPT inconclusive, TDP1 cell CPT inconclusive
Cc1cnc(C)c(-c2cccc3c2OC(CNC(=O)CN2C(=O)c4ccccc4C2=O)C3)n1 (centres undefined)	none (no result: TDP1 inh, ClpP mod)
O=C(Nc1ccc(Cc2ccncc2)cc1)c1ccc(Cl)c([N+](=O)[O-])c1	TDP1 cell noCPT 18µM, TDP1 cell CPT 16µM
C1=C(c2ccccc2)CCN(c2nc3ccccc3n3cnnc23)C1	TDP1 cell noCPT 16.4µM, TDP1 cell CPT inconclusive, ClpP mod inconclusive
CCn1c(SCC(=O)c2c[nH]c3ccccc23)nnc1-c1cccs1	TDP1 cell noCPT 5.8µM, TDP1 cell CPT inconclusive
Cc1cc(/C=N/NC(N)=S)c(C)n1-c1ccc(Cl)c(Cl)c1	TDP1 cell noCPT 3.66µM, TDP1 cell CPT 2.59µM (no result: ClpP mod)
